In assay [1] the target is Cellular tumor antigen p53 (Homo sapiens) (UniProt P04637). Nature of the assay: Primary qHTS for small molecule compounds that upregulate eGFP-tagged delta133p53alpha (in N-terminal) cells. (AID 2060322).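 For activation: cells pre-induced with doxycycline then dosed without doxycycline; series mostly up to about 56 µM; 0% = DMSO vehicle and 100% = reference activator.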 Note: nearly all actives have a fitted effect of over 75% in size. Note: potency is the fitted concentration of half-maximal effect. The note with it: NCI-H358 eGFP-delta133p53alpha fluorescence, 24 h; activation: stronger effect = higher value. In outline:
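NCI-H358 cells pre-induced 24 h with 10 ng/ml doxycycline for eGFP-delta133p53alpha, plated dox-free and exposed 24 h at 37C to titrated compounds. Fixed, Hoechst-stained; gated GFP peak intensity by laser scanning cytometry, normalized to DMSO (0%) and 57.5 uM 5-azacytidine (100%).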
(In general: In qHTS, concentration-response curves come from the screen itself.)

In assay [2] the target is Aldehyde dehydrogenase, mitochondrial (Homo sapiens) (UniProt P05091). Nature of the assay: qHTS for Inhibitors of the Aldehyde Dehydrogenase Family (ALDH2) Primary screen (AID 2061308).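 Note: plate controls were vehicle for no effect and reference inhibitor for full effect; nearly all actives have a fitted effect of over 55% in size.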
In assay [3] the target is Retinaldehyde dehydrogenase 3 (Homo sapiens) (UniProt P47895). Nature of the assay: qHTS for Inhibitors of the Aldehyde Dehydrogenase Family (ALDH1A3) Primary screen (AID 2061315).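 Note: plate controls were DMSO vehicle for no effect and reference inhibitor for full effect.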

Where “and” joins values, the source holds several entries; their conditions need not be identical. Identical values can stand only once. Results filed as inconclusive are left out. Values without a mark were called inactive. Calls of active or inactive are those of the source. Calls come from the whole dose curve; as a rule, active = well fitted curve in the direction sought with a large enough effect; inconclusive = small, poorly fitted or top-dose-only effect, or another doubt; inactive = no such curve, though single readings can be large; an effect the other way counts as inactive or inconclusive.

Chain of Cellular tumor antigen p53 (Homo sapiens) (P04637 whole entry, looked up): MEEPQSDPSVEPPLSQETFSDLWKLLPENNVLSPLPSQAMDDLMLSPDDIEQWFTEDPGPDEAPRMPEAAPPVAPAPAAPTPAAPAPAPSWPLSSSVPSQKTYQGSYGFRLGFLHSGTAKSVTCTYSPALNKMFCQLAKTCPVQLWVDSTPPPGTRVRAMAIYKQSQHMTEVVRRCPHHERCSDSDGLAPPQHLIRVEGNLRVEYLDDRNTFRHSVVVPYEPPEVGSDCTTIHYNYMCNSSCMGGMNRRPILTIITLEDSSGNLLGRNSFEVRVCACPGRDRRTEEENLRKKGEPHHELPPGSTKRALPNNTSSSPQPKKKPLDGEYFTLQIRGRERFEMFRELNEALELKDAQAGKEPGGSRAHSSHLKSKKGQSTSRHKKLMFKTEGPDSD

On to `Cc1occc(=O)c1O[C@@H]1O[C@H](CO)[C@@H](O)[C@H](O)[C@H]1O`, for which the activation in assay [1] was 11.6%. The Potency entry in assay [2] and in assay [3] was “inactive” in each case.
With `CC(=O)O[C@@H]1CC2C(/C=C(\C)C(=O)[C@@]3(O)C[C@@H](C)[C@H](OC(=O)c4ccccc4)C3/C=C/1C)C2(C)C` (stereo not given in full), the activation in assay [1] is -10.7%. For the same compound, the Potency result in assay [2] and in assay [3] was “inactive” in each case.
For the compound `O=C(OC[C@H]1O[C@H](O[C@H]2CO[C@H](CO)[C@@H](O)[C@@H]2O)[C@H](O)[C@@H](O)[C@H]1O)c1ccccc1`, in assay [1], the activation is -4.58%. Further, the Potency result in assay [2] and in assay [3] was “inactive” each time.
For the compound `Cc1ccc(C2(COC(=O)C(C)C)CO2)c(OC(=O)C(C)C)c1` (stereo not given), the activation in assay [1] is 3.82%. Further, the Potency entry in assay [2] and in assay [3] was “inactive” each time.
As to `COCCN(C)Cc1ccc2nc3sc(C(=O)N(C)C4CCCCC4)cn3c2c1`, the activation in assay [1] was 15.7%. The Potency result in assay [2] and in assay [3] was “inactive” in each case.
`CC(C)[C@@](O)(c1ccc2cc(OC(F)F)c(OC(F)F)cc2c1)c1cn[nH]n1`: the activation in assay [1] was -0.333%. Further, the Potency entry in assay [2] and in assay [3] was “inactive” in each case.
Consider `C[C@@H](NC(=O)c1ccc(C#Cc2cccc(F)c2)cn1)C(C)(C)O`, for which the activation in assay [1] is -4.33%. The Potency entry in assay [2] and in assay [3] was “inactive” throughout.
Take `NC(=O)Nc1cc(-c2cccc(F)c2)sc1C(=O)NC1CCCNC1` (stereo not given): the Potency in assay [1] is 19 µM (active). The Potency entry in assay [2] and in assay [3] was “inactive” throughout.
In the case of `COc1cc2c(cc1OC)[C@@H]1[C@H](O)[C@@H](OC)C=C3CCN(C2)[C@H]31`, in assay [1], the Potency is 16.6 µM (active). For the same compound, the Potency result in assay [2] and in assay [3] was “inactive” in each case.
Take `C=C1C(=O)O[C@@H]2C[C@@H](C)[C@]34C[C@]5(C(=O)O[C@H]6CC(C)=C([C@H](C)CCCO)[C@H](OC(=O)C(C)CC)[C@H]65)[C@@H](C(C)=C3C[C@@H]12)[C@H]4OC(C)=O` (stereo not given in full): the Potency in assay [1] is 6.3 µM (active). The Potency entry in assay [2] and in assay [3] was “inactive” throughout.
`O=C(/C=C/c1ccc(O)cc1)OC[C@H]1O[C@@H](OC(=O)/C=C/c2ccccc2)[C@H](O)[C@@H](O)[C@@H]1O`: the activation in assay [1] is -1.53%. The Potency entry in assay [2] and in assay [3] was “inactive” in each case.
Take `O=C(O)[C@H]1CCCC[C@H]1C(=O)N1CCc2ccccc2[C@H]1CN1C(=O)c2ccccc2C1=O`: the activation in assay [1] was -3%. Also, the Potency entry in assay [2] and in assay [3] was “inactive” throughout.
On to `CC(C)(C)NC(=O)[C@@H]1CN(Cc2cccnc2)CCN1C[C@@H](O)C[C@@H](Cc1ccccc1)C(=O)N[C@H]1c2ccccc2C[C@H]1O`, for which, in assay [1], the activation is -2.82% and 2.86%. The Potency entry in assay [2] and in assay [3] was “inactive” in each case.
Consider `Nc1nc(Cl)nc2c1ncn2C1OC(CO)C(O)C1F` (stereo not given), for which the activation in assay [1] was 0%. Also, the Potency result in assay [2] and in assay [3] was “inactive” throughout.
Turning to `CC(/C=C/[C@]1(O)[C@@]2(C)CO[C@@]1(C)C[C@@H](O)C2)=C\C(=O)O[C@@H]1O[C@H](CO)[C@@H](O)[C@H](O)[C@H]1O`, the activation in assay [1] was -16.8%. Also, the Potency entry in assay [2] and in assay [3] was “inactive” each time.
Regarding `Cc1ccc([C@@H]2CC=C(C(=O)O)[C@H](c3ccc(C(C)(C)C)cc3)N2S(=O)(=O)c2ccc(C)cc2)cc1`, in assay [1], the activation is -26.3%. For the same compound, the Potency result in assay [2] and in assay [3] was “inactive” in each case.
For the compound `C=C1CC23CCC4[C@@](C)(CCC[C@@]4(C)C(=O)O)C2CCC1C3` (stereo not given in full), in assay [1], the activation was 6.25%. Moreover, the Potency entry in assay [2] and in assay [3] was “inactive” throughout.
Consider `CC1OC2OC(=O)C3(C)CC4=C(CO)C5=C(CC(=O)C4(C)C(C1=O)C23)C(C)(C)OC(=O)C5` (stereo not given), for which, in assay [1], the activation is -7.63%. Besides, the Potency entry in assay [2] and in assay [3] was “inactive” each time.
Turning to `COc1ccc2c(NC(=O)Nc3cccc(C(F)(F)F)n3)ccnc2c1`, the activation in assay [1] is 16.1%. The Potency result in assay [2] and in assay [3] was “inactive” throughout.
On to `CC1C2=CC(=O)OC2(O)CC2C1C(O)CC1C(C)(CO)CCCC21C` (stereo not given), for which the activation in assay [1] was -9.16%. For the same compound, the Potency entry in assay [2] and in assay [3] was “inactive” throughout.
Regarding `CC1(C)CC[C@]2(C(=O)O[C@@H]3O[C@H](CO)[C@@H](O)[C@H](O)[C@H]3O)CC[C@]3(C)C(=CCC4[C@@]5(C)C[C@@H](O)[C@H](O)C(C)(C)C5CC[C@]43C)C2[C@@H]1O` (stereo not given in full), the activation in assay [1] is -8.04%. The Potency result in assay [2] and in assay [3] was “inactive” throughout.
In the case of `COc1ccc(C2(CNC(=O)[C@](C)(Cc3c[nH]c4ccccc34)NC(=O)Nc3ccc([N+](=O)[O-])cc3)CCCCC2)nc1`, in assay [1], the activation was 12.9%. Also, the Potency result in assay [2] and in assay [3] was “inactive” each time.
Consider `C#CCOc1ccc2c(c1)c(-c1ccc(C(C)C)cc1)nc(=O)n2C(C)C`, for which the activation in assay [1] was -0.893%. Also, the Potency result in assay [2] and in assay [3] was “inactive” throughout.
`COC(=O)C1=CO[C@@H](O[C@@H]2O[C@H](CO)[C@@H](O)[C@H](O)[C@H]2O)[C@@H]2[C@@H](C(=O)OC)[C@@H](O)C(O)[C@H]12` (stereo not given in full): the activation in assay [1] is -19.8%. The Potency entry in assay [2] and in assay [3] was “inactive” each time.
For `COC(=O)CC[C@@H](C)[C@H]1CC[C@H]2[C@@H]3CC(=O)[C@H]4C[C@H](OC(C)=O)CC[C@]4(C)[C@H]3CC[C@]12C`, the activation in assay [1] is -4.33%. Moreover, the Potency entry in assay [2] and in assay [3] was “inactive” in each case.

(Values after PubChem BioAssay (NCATS).)
